Measured values: PMC7862700, “An all-to-all approach to the identification of sequence-specific readers for epigenetic DNA modifications on cytosine”

Tests used:
Assay in all cases: DAPPL (digital affinity profiling via proximity ligation, sequencing); 10 mM Tris-HCl pH 7.5, 50 mM NaCl, 1 mM DTT, 4% glycerol, room temperature, 30 min; GST-TFs on glutathione beads, 16-mer random dsDNA library, 0.1% formaldehyde crosslink after washing; high values mean tight binding
FEV = target: T1, FEV (Homo sapiens, UniProt Q99581 1-238); settings: protein: recombinant; tags: N-terminal GST; dsDNA, one strand shown
T1 sequence: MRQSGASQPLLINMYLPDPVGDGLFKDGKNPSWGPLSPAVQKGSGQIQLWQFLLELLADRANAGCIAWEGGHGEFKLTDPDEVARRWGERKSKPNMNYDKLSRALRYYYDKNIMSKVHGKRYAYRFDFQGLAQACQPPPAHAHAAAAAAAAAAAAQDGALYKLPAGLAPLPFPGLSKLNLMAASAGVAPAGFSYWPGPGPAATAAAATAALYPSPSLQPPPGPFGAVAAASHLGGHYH
Method in brief: (§1)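 Binding signal is each hexamer's read frequency for a factor divided by its frequency in the tag-only sample. The factors were GST-fused human transcription factors from yeast, captured on glutathione beads, DNA-barcoded and pooled with that sample. Pools were incubated with 200 nmole of a random double-stranded 16-mer DNA library in Tris/NaCl/DTT/glycerol buffer at room temperature for 30 min, then washed, crosslinked with 0.1% formaldehyde, proximity-ligated with BsaI/T4 ligase (1 h, 37 °C), PCR-amplified and sequenced on an Illumina NextSeq500.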

ETV5 = ETV5 (Homo sapiens, UniProt P41161 1-510); settings: protein: recombinant; tags: N-terminal GST; dsDNA, one strand shown
Method in brief: as §1

HSF1 = HSF1 (Homo sapiens, UniProt Q00613 1-529); settings: protein: recombinant; tags: N-terminal GST; chain copies: 3; dsDNA, one strand shown
Method in brief: as §1

SPIC = target: T2, SPIC (Homo sapiens, UniProt Q8N5J4 1-248); settings: protein: recombinant; tags: N-terminal GST; dsDNA, one strand shown
T2 sequence: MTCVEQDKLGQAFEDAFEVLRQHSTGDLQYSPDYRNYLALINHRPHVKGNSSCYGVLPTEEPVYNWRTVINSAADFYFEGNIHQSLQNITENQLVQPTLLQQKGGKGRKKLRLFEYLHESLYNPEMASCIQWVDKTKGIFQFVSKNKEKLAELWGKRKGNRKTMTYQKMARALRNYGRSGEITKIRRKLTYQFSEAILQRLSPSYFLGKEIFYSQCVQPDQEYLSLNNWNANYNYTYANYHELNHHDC
Method in brief: as §1

ELF4 = ELF4 (Homo sapiens, UniProt Q99607 1-663); settings: protein: recombinant; tags: N-terminal GST; dsDNA, one strand shown
Method in brief: as §1

ELK4 = target: T3, ELK4 (Homo sapiens, UniProt P28324-2 1-405); settings: protein: recombinant; tags: N-terminal GST; dsDNA, one strand shown
T3 sequence: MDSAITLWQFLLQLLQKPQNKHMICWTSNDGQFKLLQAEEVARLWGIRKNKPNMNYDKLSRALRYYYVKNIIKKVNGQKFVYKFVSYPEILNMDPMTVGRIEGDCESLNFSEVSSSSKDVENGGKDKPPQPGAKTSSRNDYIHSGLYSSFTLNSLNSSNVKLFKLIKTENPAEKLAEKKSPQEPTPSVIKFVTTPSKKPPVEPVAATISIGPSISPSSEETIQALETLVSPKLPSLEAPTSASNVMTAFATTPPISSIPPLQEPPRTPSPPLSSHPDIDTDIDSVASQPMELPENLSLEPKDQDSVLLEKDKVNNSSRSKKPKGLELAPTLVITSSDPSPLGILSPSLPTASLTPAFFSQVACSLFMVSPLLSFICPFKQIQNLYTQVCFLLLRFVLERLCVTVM
Method in brief: as §1

ETV2 = target: T4, ETV2 (Homo sapiens, UniProt O00321 1-342); settings: protein: recombinant; tags: N-terminal GST; dsDNA, one strand shown
T4 sequence: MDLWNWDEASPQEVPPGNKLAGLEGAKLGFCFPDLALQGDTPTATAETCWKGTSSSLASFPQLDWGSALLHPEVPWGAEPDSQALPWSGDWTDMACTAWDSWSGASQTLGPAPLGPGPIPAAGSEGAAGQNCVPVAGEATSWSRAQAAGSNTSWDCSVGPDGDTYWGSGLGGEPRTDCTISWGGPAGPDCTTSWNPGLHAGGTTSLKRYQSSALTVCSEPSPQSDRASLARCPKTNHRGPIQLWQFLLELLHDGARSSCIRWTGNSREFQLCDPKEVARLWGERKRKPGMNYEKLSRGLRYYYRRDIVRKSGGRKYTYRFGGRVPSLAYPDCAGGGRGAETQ
Method in brief: as §1

ELF3 = target: T5, ELF3 (Homo sapiens, UniProt P78545 1-371); settings: protein: recombinant; tags: N-terminal GST; dsDNA, one strand shown
T5 sequence: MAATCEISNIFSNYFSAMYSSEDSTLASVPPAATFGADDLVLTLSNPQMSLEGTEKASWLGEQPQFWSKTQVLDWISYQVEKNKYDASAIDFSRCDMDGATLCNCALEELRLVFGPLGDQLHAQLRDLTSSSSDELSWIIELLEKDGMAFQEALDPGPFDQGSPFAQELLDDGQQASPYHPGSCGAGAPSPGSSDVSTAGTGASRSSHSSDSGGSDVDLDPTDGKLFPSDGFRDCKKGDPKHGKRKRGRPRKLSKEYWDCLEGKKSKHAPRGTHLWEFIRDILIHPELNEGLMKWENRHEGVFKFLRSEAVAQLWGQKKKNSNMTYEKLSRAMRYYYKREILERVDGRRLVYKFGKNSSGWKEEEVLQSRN
Method in brief: as §1

CRX = CRX (Homo sapiens, UniProt O43186 1-299); settings: protein: recombinant; tags: N-terminal GST; dsDNA, one strand shown
Method in brief: as §1

ETV1 = ETV1 (Homo sapiens, UniProt P50549 1-477); settings: protein: recombinant; tags: N-terminal GST; dsDNA, one strand shown
Method in brief: as §1

ERF = target: T6, ERF (Homo sapiens, UniProt P50548 1-548); settings: protein: recombinant; tags: N-terminal GST; dsDNA, one strand shown
T6 sequence: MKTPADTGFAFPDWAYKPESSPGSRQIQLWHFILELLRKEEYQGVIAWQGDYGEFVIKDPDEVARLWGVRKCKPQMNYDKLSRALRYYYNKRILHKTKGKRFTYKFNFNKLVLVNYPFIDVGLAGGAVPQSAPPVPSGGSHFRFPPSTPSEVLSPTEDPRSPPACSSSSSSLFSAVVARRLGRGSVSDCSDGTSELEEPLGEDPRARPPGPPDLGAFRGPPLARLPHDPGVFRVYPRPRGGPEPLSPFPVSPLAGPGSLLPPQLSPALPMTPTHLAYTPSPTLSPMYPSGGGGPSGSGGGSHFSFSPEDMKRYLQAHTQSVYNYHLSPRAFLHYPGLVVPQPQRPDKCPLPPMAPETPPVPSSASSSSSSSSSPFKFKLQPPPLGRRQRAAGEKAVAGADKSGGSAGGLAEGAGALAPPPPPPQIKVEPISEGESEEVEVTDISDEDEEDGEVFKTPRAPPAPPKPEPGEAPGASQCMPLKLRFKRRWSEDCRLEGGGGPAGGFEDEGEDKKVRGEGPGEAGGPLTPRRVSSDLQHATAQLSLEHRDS
Method in brief: as §1

ETV3L = target: T7, ETV3L (Homo sapiens, UniProt Q6ZN32 1-361); settings: protein: recombinant; tags: N-terminal GST; dsDNA, one strand shown
T7 sequence: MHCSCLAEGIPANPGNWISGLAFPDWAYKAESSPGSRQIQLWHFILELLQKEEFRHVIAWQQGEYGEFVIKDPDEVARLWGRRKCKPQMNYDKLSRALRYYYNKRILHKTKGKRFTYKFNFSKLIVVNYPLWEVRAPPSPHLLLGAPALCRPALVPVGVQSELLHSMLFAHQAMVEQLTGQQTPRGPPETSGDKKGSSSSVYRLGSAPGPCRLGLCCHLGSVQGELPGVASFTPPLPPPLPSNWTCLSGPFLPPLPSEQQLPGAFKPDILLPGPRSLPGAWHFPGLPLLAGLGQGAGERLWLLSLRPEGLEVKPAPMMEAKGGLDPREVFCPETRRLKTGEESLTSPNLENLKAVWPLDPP
Method in brief: as §1

ETS2 = target: T8, ETS2 (Homo sapiens, UniProt P15036 1-469); settings: protein: recombinant; tags: N-terminal GST; dsDNA, one strand shown
T8 sequence: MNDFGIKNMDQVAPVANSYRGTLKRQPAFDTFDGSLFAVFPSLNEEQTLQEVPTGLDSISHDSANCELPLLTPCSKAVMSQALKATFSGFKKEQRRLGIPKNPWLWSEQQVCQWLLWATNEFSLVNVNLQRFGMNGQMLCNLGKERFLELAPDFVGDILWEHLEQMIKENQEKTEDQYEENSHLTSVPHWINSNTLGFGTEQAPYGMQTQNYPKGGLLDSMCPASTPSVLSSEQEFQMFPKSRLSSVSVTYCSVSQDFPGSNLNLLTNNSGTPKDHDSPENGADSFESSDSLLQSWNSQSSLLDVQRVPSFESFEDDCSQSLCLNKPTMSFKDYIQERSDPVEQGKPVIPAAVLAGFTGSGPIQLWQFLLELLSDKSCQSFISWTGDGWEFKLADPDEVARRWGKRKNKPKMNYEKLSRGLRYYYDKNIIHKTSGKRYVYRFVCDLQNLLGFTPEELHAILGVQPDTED
Method in brief: as §1

SPDEF = target: T9, SPDEF (Homo sapiens, UniProt O95238 1-335); settings: protein: recombinant; tags: N-terminal GST; dsDNA, one strand shown
T9 sequence: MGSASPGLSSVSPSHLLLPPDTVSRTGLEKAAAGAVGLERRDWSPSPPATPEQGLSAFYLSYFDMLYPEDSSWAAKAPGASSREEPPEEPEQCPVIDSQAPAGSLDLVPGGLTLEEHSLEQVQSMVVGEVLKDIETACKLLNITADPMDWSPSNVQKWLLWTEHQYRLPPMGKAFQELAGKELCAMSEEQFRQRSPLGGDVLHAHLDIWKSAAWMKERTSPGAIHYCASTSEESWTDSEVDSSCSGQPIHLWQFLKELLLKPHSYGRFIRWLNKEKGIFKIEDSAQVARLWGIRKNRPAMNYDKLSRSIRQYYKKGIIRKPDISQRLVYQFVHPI
Method in brief: as §1

ETV7 = target: T10, ETV7 (Homo sapiens, UniProt Q9Y603 1-341); settings: protein: recombinant; tags: N-terminal GST; dsDNA, one strand shown
T10 sequence: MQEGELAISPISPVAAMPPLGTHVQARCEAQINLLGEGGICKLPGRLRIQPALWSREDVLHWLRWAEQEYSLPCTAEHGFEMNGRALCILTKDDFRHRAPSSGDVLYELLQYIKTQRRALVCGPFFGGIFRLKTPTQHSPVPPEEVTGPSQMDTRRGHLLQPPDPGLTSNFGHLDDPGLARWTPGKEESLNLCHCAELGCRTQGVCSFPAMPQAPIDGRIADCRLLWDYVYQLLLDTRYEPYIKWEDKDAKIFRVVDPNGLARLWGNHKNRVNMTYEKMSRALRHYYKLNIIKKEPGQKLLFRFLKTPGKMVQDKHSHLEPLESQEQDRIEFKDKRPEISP
Method in brief: as §1

ELF5 = target: T11, ELF5 (Homo sapiens, UniProt Q9UKW6-2 1-255); settings: protein: recombinant; tags: N-terminal GST; dsDNA, one strand shown
T11 sequence: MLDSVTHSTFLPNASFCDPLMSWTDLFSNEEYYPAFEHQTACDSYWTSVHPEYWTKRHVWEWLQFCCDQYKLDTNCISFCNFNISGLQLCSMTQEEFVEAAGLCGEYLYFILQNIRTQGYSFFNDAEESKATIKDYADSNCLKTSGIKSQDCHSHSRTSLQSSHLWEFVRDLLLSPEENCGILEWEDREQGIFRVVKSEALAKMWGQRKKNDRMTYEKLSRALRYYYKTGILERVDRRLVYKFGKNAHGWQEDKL
Method in brief: as §1

ETV3 = target: T12, ETV3 (Homo sapiens, UniProt P41162-2 1-143); settings: protein: recombinant; tags: N-terminal GST; dsDNA, one strand shown
T12 sequence: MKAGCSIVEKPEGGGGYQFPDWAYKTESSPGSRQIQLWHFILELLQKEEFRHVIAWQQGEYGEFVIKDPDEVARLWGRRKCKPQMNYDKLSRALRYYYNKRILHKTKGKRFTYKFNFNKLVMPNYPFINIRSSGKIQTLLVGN
Method in brief: as §1

ETV6 = ETV6 (Homo sapiens, UniProt P41212 1-452); settings: protein: recombinant; tags: N-terminal GST; dsDNA, one strand shown
Method in brief: as §1

Chain of ETV5 (P41161 whole entry): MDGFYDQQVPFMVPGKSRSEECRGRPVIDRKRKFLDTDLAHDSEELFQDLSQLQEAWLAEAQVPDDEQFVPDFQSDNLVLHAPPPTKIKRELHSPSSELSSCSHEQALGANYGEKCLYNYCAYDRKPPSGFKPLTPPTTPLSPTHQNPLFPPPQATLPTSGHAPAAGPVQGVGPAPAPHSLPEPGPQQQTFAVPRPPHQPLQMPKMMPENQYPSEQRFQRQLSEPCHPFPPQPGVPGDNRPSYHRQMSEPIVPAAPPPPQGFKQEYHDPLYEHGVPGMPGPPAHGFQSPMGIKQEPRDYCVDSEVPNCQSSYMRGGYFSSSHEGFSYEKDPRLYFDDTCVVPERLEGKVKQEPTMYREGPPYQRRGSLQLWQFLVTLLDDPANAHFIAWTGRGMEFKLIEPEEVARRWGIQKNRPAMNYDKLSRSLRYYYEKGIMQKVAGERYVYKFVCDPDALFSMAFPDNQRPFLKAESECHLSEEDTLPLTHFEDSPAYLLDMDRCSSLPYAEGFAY
Chain of ETV6 (P41212 whole entry): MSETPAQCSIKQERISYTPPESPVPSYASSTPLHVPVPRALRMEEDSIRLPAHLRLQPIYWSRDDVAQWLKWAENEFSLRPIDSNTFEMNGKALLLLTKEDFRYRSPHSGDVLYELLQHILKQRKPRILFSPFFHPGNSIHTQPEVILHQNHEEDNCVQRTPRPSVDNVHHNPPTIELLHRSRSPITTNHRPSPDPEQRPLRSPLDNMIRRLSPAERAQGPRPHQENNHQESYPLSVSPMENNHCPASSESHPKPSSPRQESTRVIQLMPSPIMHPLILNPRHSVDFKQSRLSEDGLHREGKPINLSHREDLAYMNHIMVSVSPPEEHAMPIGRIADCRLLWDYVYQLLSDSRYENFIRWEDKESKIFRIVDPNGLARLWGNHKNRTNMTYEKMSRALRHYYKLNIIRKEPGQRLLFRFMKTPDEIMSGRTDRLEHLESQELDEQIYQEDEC
Chain of ELF4 (Q99607 whole entry): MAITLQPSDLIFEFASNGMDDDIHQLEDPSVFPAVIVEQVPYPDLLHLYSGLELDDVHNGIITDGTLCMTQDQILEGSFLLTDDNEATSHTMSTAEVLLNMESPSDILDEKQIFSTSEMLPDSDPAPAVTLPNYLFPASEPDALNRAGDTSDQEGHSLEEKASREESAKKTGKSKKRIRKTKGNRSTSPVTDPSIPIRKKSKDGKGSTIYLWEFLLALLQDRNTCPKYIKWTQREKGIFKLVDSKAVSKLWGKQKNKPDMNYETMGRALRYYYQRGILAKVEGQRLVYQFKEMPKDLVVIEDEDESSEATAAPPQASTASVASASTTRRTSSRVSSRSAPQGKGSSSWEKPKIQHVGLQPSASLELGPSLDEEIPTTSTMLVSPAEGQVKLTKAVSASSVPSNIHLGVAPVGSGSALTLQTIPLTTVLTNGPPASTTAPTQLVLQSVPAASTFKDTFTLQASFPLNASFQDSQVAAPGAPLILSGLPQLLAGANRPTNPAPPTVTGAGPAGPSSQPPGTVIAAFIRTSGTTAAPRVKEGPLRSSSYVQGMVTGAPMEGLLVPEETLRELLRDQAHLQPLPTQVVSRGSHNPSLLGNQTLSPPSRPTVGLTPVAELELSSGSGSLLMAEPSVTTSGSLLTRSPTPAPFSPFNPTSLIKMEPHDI
Chain of ETV1 (P50549 whole entry): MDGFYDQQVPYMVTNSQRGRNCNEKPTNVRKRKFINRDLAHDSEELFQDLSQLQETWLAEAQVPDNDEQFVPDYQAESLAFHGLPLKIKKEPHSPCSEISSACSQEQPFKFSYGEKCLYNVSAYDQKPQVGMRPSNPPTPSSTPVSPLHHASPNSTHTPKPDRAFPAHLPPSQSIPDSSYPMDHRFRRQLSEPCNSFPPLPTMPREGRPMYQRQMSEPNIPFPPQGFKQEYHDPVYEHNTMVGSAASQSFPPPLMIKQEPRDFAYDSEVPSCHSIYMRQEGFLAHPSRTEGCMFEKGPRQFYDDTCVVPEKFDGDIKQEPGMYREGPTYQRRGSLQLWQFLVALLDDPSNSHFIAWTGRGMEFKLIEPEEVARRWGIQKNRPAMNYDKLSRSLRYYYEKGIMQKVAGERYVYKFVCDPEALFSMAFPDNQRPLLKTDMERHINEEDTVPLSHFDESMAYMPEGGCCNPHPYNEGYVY
Chain of HSF1 (Q00613 whole entry): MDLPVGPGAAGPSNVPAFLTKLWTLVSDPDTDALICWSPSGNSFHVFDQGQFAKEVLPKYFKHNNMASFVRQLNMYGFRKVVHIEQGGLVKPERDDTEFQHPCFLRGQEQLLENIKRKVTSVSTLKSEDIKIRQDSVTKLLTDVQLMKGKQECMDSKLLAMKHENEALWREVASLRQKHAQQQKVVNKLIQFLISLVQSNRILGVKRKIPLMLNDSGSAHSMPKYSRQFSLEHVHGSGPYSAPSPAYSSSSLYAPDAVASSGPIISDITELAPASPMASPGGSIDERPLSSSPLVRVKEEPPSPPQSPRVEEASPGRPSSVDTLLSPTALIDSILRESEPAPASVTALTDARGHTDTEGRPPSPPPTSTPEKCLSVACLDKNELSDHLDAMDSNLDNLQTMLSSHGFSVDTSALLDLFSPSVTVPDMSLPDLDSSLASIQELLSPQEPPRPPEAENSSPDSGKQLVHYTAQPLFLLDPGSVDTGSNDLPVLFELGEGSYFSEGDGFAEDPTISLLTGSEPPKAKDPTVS
Chain of CRX (O43186 whole entry): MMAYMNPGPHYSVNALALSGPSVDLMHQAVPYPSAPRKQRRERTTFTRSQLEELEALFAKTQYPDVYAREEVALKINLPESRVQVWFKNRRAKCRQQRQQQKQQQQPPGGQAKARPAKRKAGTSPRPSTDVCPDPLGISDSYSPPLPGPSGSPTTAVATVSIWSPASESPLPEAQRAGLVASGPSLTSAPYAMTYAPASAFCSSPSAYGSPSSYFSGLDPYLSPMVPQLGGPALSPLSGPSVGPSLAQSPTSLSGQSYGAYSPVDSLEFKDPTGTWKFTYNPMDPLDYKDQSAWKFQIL

Sequence	binding signal (FEV)	binding signal (ETV5)	binding signal (HSF1)	binding signal (SPIC)	binding signal (ELF4)	binding signal (ELK4)	binding signal (ETV2)	binding signal (ELF3)	binding signal (CRX)	binding signal (ETV1)	binding signal (ERF)	binding signal (ETV3L)	binding signal (ETS2)	binding signal (SPDEF)	binding signal (ETV7)	binding signal (ELF5)	binding signal (ETV3)	binding signal (ETV6)
GTCTCA	1.25 fold enrichment (6-mer frequency, TF over GST control)	1.4 fold enrichment (6-mer frequency, TF over GST control)	1.01 fold enrichment (6-mer frequency, TF over GST control)	1.4 fold enrichment (6-mer frequency, TF over GST control)	1.33 fold enrichment (6-mer frequency, TF over GST control)	1.34 fold enrichment (6-mer frequency, TF over GST control)	1.32 fold enrichment (6-mer frequency, TF over GST control)	1.48 fold enrichment (6-mer frequency, TF over GST control)	1.12 fold enrichment (6-mer frequency, TF over GST control)	1.24 fold enrichment (6-mer frequency, TF over GST control)	1.37 fold enrichment (6-mer frequency, TF over GST control)	1.3 fold enrichment (6-mer frequency, TF over GST control)	1.34 fold enrichment (6-mer frequency, TF over GST control)	1.29 fold enrichment (6-mer frequency, TF over GST control)	1.13 fold enrichment (6-mer frequency, TF over GST control)	1.3 fold enrichment (6-mer frequency, TF over GST control)	1.32 fold enrichment (6-mer frequency, TF over GST control)	1.16 fold enrichment (6-mer frequency, TF over GST control)
ATGCGC	1.17 fold enrichment (6-mer frequency, TF over GST control)	1.07 fold enrichment (6-mer frequency, TF over GST control)	1.27 fold enrichment (6-mer frequency, TF over GST control)	1.13 fold enrichment (6-mer frequency, TF over GST control)	1.22 fold enrichment (6-mer frequency, TF over GST control)	1.28 fold enrichment (6-mer frequency, TF over GST control)	1.1 fold enrichment (6-mer frequency, TF over GST control)	1.1 fold enrichment (6-mer frequency, TF over GST control)	1.14 fold enrichment (6-mer frequency, TF over GST control)	1.16 fold enrichment (6-mer frequency, TF over GST control)	1.24 fold enrichment (6-mer frequency, TF over GST control)	1.22 fold enrichment (6-mer frequency, TF over GST control)	1.19 fold enrichment (6-mer frequency, TF over GST control)	1.1 fold enrichment (6-mer frequency, TF over GST control)	1.22 fold enrichment (6-mer frequency, TF over GST control)	1.14 fold enrichment (6-mer frequency, TF over GST control)	1.17 fold enrichment (6-mer frequency, TF over GST control)	1.22 fold enrichment (6-mer frequency, TF over GST control)
